In the library only some 2.9% were active in any assay of this set; here they are far more common.
MITF TRPM1 inh: inhibitors of MITF-dependent TRPM1 promoter reporter, primary screen, cell-based, SK-MEL-5, single point, luciferase; AID 488899, 2010; SK-MEL-5 TRPM1 promoter luciferase, 24 h; 0.83% of 330,000 active; inhibition, % at 12.5 µM;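 active = mean inhibition across replicates of 60% or more, whatever share of single replicates reaches that level; inconclusive = some that reach 60%, reason not given; inactive = mean inhibition across replicates below 60%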
NSD2 inh: NSD2 histone methyltransferase inhibitors, primary screen, biochemical, AlphaScreen, single concentration, set 2; AID 743445, 2014; Histone-lysine N-methyltransferase NSD2 (Homo sapiens), O96028; NSD2 peptide methylation, 120 min; inhibition, % at 12.5 µM; 0.54% of 310,000 active; in the data active = inhibition above about 50%
Glyco luc inh: increase of ERlucT glycosylation luciferase signal, primary screen, N-linked glycosylation inhibitor project, D54 ERlucT cells, luminescence, set 2. D54 ERlucT glycosylation luciferase reporter, 24 h; percent of 100 nM tunicamycin response. reporter increase, % at 12.5 µM. 0.23% of 360,000 active. AID 588692, 2011;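 active = mean luciferase reporter signal, scaled so untreated is 0 and the glycosylation-blocking control 100, at or above a set limit in every replicate; inconclusive = mean reaches the limit but not every replicate does; inactive = mean below the limit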;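 also: luciferase carries N-glycosylation sites so blocking glycosylation raises the light; 0% = median of neutral control wells and 100% = median of 100 nM tunicamycin wells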
Wnt bcat act: Wnt/beta-catenin pathway activators, primary screen, cell-based, plate reader, single point. Wnt/beta-catenin reporter cell assay, activator. activation, % at 9.35 µM. 1.2% of 300,000 active. AID 743398, 2014; in the data active = activation above about 30%, passing the limit was not always enough; inconclusive = no clear call, values can overlap the other calls;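 also: 0% = neutral control wells and 100% = positive control wells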
MITF act: activators of MITF-driven TRPM1 promoter reporter, primary screen, cell-based, SK-MEL-5, luciferase, single point; SK-MEL-5 TRPM1-promoter luciferase, 24 h; % of positive control, neutral wells = 0; activation, % at 12.5 µM; 0.75% of 300,000 active; AID 588334, 2011;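 active = mean activation of at least 80% with every replicate also reaching 80%; inconclusive = mean reaches 80% but some replicate falls short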;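 also: 0% = neutral control wells and 100% = parthenolide positive control wells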
PfHsp90 set2: growth inhibition of PfHsp90-expressing yeast, primary screen, antimalarial PfHsp90 inhibitor project, S. cerevisiae, BacTiter-Glo luminescence, single point, set 2; BacTiter-Glo ATP, 48 h; yeast lacking PDR1 and PDR3 efflux regulators; 0.32% of 310,000 active; inhibition, % at 9.4 µM; AID 504621, 2011;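 active = every replicate shows inhibition above about 80%, whatever the replicate mean, limit read from the data; inconclusive = mean inhibition reaches the set limit but some replicate falls short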;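 also: 0% = DMSO neutral controls and 100% = 20 µM radicicol positive controls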
* hit, by the source's call; u = inconclusive; x = no result shown.

SMILES	MITF TRPM1 inh	NSD2 inh	Glyco luc inh	Wnt bcat act	MITF act	PfHsp90 set2
Cc1ccnc2nc(C(=O)Nc3ccc(S(=O)(=O)N4CCCC4)cc3)nn12	-2	0	2	6	0	-2
C(=N\n1cnnc1)/c1ccc2c(c1)OCO2	10	-2	3	-2	-8	-1
COc1ccc(/C=C/c2nc(S(=O)(=O)c3ccccc3)c(N(C)C)o2)cc1	-1	9	-2	-1	2	16
O=C(Nc1ncc(Cc2cccc(Cl)c2Cl)s1)C1CCCO1 (stereo not given)	-128	0	-4	44*	133*	-12
COc1ccc(/C(N)=N/OC(=O)CSc2ccccc2)cc1OC	-52	-3	1	45*	55	-7
CC(=O)Nc1ccc(-c2csc(Nc3cccc(C)n3)n2)cc1	-86	0	0	48*	87*	-5
CC(C)(C)c1ccc(NC(=O)c2ccc(=O)[nH]n2)cc1	-96	0	-9	33*	97*	6
COc1cc(NC(=O)c2c(F)c(F)c(F)c(F)c2F)c(OC)cc1Cl	40	2	5	x	-39	x
Cc1cccc2nc(COc3ccc4ccccc4c3Br)cn12	-103	-5	-7	0	100*	-27
COc1ccc(-c2nc3ccccc3s2)cc1NC(C)=O	-63	-4	-4	36*	68	11
c1csc(C2Nc3ccccc3-c3nc4ccccc4n32)c1 (stereo not given)	-33	-11	0	80*	36	-15
CCCCc1nnc(SC(C)C(=O)Nc2nccs2)n1C (stereo not given)	10	-1	6	-3	-7	-8
Cn1cccc1C(=O)OCc1cc(Cl)cc2c1OCOC2	-118	2	0	73*	69	-12
COc1ccc(NC(=O)CN2C(=O)NC3(CCCCCCC3)C2=O)cc1	-1	-3	4	1	-2	x
Cc1ccc(OCc2n[nH]c(=S)n2C2CCCCC2)cc1	3	x	2	-1	0	90*
CCCCCCCCNC(=O)/C(C#N)=C/c1ccccc1[N+](=O)[O-]	8	1	-6	-1	-9	110*
CN(CCO)C(=O)c1ccc(-c2nn(C)c(=O)c3ccccc23)cc1	14	-3	2	34*	-14	5
Cc1cc2nc(N3C(=O)CNC3=S)sc2cc1C	4	-6	-14	9	-4	11
Cc1cc(Br)c2c(c1)/C(=C/C(=O)c1cccs1)C(=O)N2	51	-14	7	5	-49	88*
COc1ccc(/C=N/Nc2cc(C)nc3ccc(OC)cc23)c(OC)c1	85*	-5	-23	-8	x	6
O=C(NCc1c(F)cccc1F)C1C2C=CC3(CN(Cc4ccccc4)C(=O)C13)O2 (stereo not given)	x	-3	x	x	x	x
CCOC(=O)c1cc2nc(-c3ccccc3)cc(C)n2n1	6	10	3	-1	x	-2
O=C(c1cc(-c2ccc(Cl)cc2)on1)N1CCCC1	-24	2	-12	-1	23	-11
CCc1ccc(N2CN(CCc3ccccc3)CNC2=S)cc1	x	4	0	-3	x	x
CC(C)(C)OC(=O)NNC(=S)NC1CCCCC1	-2	0	2	46*	4	0
Cc1nnc(N=c2ssnc2Cl)o1	52	x	4	3	-52	143*
C=CCN(Cc1ccc(OC)cc1OC)C(C#CCCCC)c1ccccc1 (stereo not given)	x	-2	x	x	x	x
CCOc1nc2cnccc2n(CC(=O)Nc2c(C)cccc2CC)c1=O	0	-7	2	0	0	16
CCNC(=O)NC(=O)C(C)Sc1ccc2c(c1)OCCO2 (stereo not given)	-1	5	1	x	-1	5
